Screens (PubChem)
Hits are enriched below; roughly 1.3% of the tested compounds scored in any of these assays.
YjeE inh: qHTS Assay for Inhibitors of YjeE. AID 605, 2007. Potency, µM. purified YjeE enzyme, qHTS inhibition assay. 0.05% of 71,000 active. tRNA threonylcarbamoyladenosine biosynthesis protein TsaE (Escherichia coli (strain …
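Purified YjeE (10 uM) with BODIPY Texas Red-labeled ADP probe (2 uM); compounds pin-transferred, 15 min at room temperature. Binding inhibition read as decreased fluorescence polarization; ADP titration as control.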
BRCT PPI green: qHTS Assay for Inhibitors of BRCT-Phosphoprotein Interaction (Green Fluorophore). AID 875, 2007. BRCA1 BRCT-phosphopeptide binding, green fluorescence polarization. Breast cancer type 1 susceptibility protein (Homo sapiens), P38398. 0.05% of 75,000 active. Potency, µM (doses to about 76.9 µM), for inactives: at the top dose activity change, negative = inhibition, usual class: inhibitors;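 also: potency is read from the fitted curve at half-maximal effect; plate controls were peptide without protein for full effect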
Target sequence (P38398 whole entry, looked up): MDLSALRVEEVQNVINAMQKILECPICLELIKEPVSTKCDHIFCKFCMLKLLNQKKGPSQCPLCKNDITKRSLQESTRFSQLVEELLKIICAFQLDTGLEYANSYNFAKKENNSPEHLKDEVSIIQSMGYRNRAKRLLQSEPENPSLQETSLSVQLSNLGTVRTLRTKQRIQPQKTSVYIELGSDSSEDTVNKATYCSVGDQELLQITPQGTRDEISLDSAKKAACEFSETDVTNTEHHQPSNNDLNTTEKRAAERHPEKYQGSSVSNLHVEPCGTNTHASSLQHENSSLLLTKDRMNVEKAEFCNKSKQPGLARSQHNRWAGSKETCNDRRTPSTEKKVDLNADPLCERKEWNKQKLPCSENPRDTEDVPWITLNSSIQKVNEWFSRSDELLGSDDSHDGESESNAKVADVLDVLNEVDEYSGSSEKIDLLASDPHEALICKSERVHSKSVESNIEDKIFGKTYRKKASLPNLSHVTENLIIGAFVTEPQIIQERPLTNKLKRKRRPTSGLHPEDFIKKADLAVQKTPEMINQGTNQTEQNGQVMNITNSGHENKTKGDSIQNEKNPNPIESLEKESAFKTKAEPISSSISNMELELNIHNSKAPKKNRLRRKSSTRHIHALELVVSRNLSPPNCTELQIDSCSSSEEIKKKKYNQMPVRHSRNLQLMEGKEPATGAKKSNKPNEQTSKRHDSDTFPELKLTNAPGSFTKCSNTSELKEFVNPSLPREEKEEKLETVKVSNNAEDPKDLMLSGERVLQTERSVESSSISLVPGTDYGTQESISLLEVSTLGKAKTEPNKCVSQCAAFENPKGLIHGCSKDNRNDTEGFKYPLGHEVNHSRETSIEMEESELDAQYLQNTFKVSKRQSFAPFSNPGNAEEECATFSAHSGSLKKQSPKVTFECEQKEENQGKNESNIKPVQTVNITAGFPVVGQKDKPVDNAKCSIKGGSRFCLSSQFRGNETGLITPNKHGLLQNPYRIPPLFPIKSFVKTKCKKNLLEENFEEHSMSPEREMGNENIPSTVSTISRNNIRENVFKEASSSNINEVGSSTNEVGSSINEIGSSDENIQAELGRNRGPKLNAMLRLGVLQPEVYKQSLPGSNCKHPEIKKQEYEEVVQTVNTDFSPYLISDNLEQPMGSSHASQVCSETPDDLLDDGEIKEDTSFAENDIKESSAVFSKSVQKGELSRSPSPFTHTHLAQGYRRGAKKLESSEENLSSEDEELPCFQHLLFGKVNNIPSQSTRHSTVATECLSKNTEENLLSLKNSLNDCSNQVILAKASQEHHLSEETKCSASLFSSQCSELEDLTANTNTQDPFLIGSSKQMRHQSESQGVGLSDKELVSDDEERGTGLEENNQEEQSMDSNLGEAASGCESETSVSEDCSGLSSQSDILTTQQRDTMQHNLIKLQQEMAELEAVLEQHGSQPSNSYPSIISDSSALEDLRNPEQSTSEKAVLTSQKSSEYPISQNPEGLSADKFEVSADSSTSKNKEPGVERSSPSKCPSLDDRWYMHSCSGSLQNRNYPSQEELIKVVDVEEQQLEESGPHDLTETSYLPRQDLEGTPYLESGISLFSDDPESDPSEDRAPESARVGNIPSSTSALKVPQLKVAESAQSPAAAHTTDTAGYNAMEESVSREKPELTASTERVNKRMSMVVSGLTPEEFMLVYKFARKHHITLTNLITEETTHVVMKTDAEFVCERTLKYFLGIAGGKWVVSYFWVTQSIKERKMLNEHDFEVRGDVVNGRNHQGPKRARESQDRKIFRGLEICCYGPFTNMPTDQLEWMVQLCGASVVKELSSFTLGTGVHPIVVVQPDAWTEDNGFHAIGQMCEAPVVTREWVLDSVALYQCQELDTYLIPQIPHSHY
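Compounds were incubated for 12 min at room temperature with a complex of 100 nM fluorescein-tagged pBACH1 decapeptide and 250 nM His-tagged BRCT protein. Buffer was phosphate pH 7.3 with EDTA, DTT and Tween 20. Disruption of binding lowers the polarization signal.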
USP2a inhib: qHTS Assay for Inhibitors of Ubiquitin-specific Protease USP2a; 0.1% of 60,000 active; USP2a enzymatic assay, qHTS inhibition; Potency, µM (top dose mostly 38.3 µM), inactives show at the highest dose activity change, negative = inhibition, hits mostly inhibitors; Ubiquitin carboxyl-terminal hydrolase 2 (Homo sapiens), O75604; AID 927, 2007; also: potency is read from the fitted curve at half-maximal effect; nearly all actives have a fitted effect of over 60% in size
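USP2 core (20nM final) preincubated 30 min RT with compound, then Ub-PLA2 20nM and NBD C6-HPC 20uM final added; buffer 20mM Tris-HCl pH 8.0, 2mM CaCl2. Fluorescence Ex 460/Em 535 read at 0 and 2.5 h; normalized to NEM.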
DNA Pol III inh: qHTS Assay for Inhibitors of DNA Polymerase III Holoenzyme System; Potency, µM (doses to about 57.1 µM), for the others: at the highest dose activity change, negative = inhibition; reconstituted DNA polymerase III holoenzyme replication, biochemical; 0.25% of 71,000 active; AID 603, 2007; also: potency is read from the fitted curve at half-maximal effect; % is scaled to controls: 0 for no effect and ±100 for the full control effect
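Reconstituted *E. coli* holoenzyme (0.35 nM Pol III, 1 nM beta, 154 nM SSB, 2 nM primase) was preincubated with compound for 15 min at RT. Synthesis on 1.4 nM ssM13Gori ran 35 min, then was stopped with PicoGreen/EDTA and read as dsDNA fluorescence.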
BRCT inh red: qHTS Assay for Inhibitors of BRCT-Phosphoprotein Interaction (Red Fluorophore); Breast cancer type 1 susceptibility protein (Homo sapiens), P38398; BRCT-phosphopeptide binding, red fluorescence polarization; Potency, µM (doses to about 76.9 µM), for the others: at the highest dose activity change, negative = inhibition, usual class: inhibitors; 0.03% of 75,000 active; also: % is scaled to controls: 0 for no effect and ±100 for the full control effect
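Rhodamine-labelled pBACH1 10-mer (100 nM) bound to BRCT domain (100 nM) at pH 7.3; compounds incubated 12 min room temperature, polarization read. Free peptide defines full inhibition; unlabelled decapeptide titrated as control.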
ERK AVP inh: qHTS Assay for Inhibitors of the ERK Signaling Pathway using a Homogeneous Screening Assay | HEK293-V1b, vasopressin-stimulated pERK AlphaScreen | 0.99% of 72,000 active | Potency, µM (titrated, usually from 57.5 µM), for inactives: at the top dose activity, negative = inhibition, hits mostly inhibitors; also: potency is read from the fitted curve at half-maximal effect; % is scaled to controls: 0 for no effect and ±100 for the full control effect; nearly all actives have a fitted effect of over 55% in size
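V1b-HEK293 cells; cpd 30 min 37C; 25 nM vasopressin 5 min; lyse 10 min; AlphaScreen beads 5 hr RT. Normalized to DMSO basal and 25 nM vasopressin; AC50 by Hill fit.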
* marks the source's active call; other numbers are inactive results; i = inactive; ? = inconclusive; / = no result given; ! = not active in a repeat; [ ] = remark or other dose. Calls follow the shape of the dose curve; as a rule, active = well fitted curve in the direction sought with a large enough effect; inconclusive = small, poorly fitted or top-dose-only effect, or another doubt; inactive = no such curve, though single readings can be large; an effect the other way counts as inactive or inconclusive.

SMILES	YjeE inh	BRCT PPI green	USP2a inhib	DNA Pol III inh	BRCT inh red	ERK AVP inh
O=C(O)C[C@H](Cc1ccccc1)C(=O)O	i	-1.3%[15.4 µM]	/	-7.3%[11.4 µM]	1.0%[15.4 µM]	9.6%[11.5 µM]
c1nc(N2CCCCCC2)c2[nH]cnc2n1	i	2.4%	/	3.6%	0.6%	/
CN(Cc1ccccc1)c1nc2c(c(=O)[nH]c(=O)n2C)n1CCOc1ccccc1	i	-3.5%	-20.9%	0.2%	-1.2%	12.6µM*
CCOC(=O)C1CCCN(C(=O)c2cc3nc(-c4cccc(OC)c4)cc(C(F)(F)F)n3n2)C1 (centres undefined)	i	-1.1%	23.5%	-3.0%	-1.4%	15.8µM*
O=C(NCc1cccs1)c1ccc(N2CCCCC2)nc1	i	-3.0%	2.1%	-5.9%	1.1%	-3.9%
O=C(Nc1nc(-c2cccs2)cs1)c1ccc(S(=O)(=O)N2CCCCC2)cc1	i	0.7%	/	-2.5%	-3.1%	/
CCc1c(C)nc2ncnn2c1NCCc1ccc(OC)c(OC)c1	i	-0.1%	1.0%	-0.2%	-0.5%	-26.2%
CC(=O)N1CCC2(CCCN(c3ccc(-c4ccccc4)cc3)C2)CC1	?	6.6%	148.8%	4.7%	1.4%	-28.5%
CSc1nc(N)c2ncn([C@@H]3O[C@@H](COP(=O)(O)OP(=O)(O)OP(=O)(O)O)[C@@H](O)[C@H]3O)c2n1	i	-0.9%	-2.1%	-1.6%	1.0%	25.5%
CC[C@H]1C(=O)OC[C@@H]1Cc1cncn1C	i	/	/	-5.8%	/	/
Cc1ccc(Cn2c(N3CCCCCC3)nc3c2c(=O)[nH]c(=O)n3C)cc1	i	0.9%	/	-5.2%	-2.2%	15.8µM*
COc1ccc(CCn2c(-c3ccco3)nc3ccccc3c2=O)cc1OC	i	13.2%	39.0%[7.66 µM]	-7.8%[11.4 µM]	0.2%	10µM*
COc1ccc(-c2cc(C(=O)N/N=C/c3ccc(OC)c(OC)c3)[nH]n2)cc1	/	0.8%	/	/	1.9%	/
O=C(CCCCCCCCCCCCC1CCCC1)Nc1ccc(S(=O)(=O)c2ccc(NC(=O)CCCCCCCCCCCCC3CCCC3)cc2)cc1	/	-0.7%[3.08 µM]	25.1µM*	/	0.8%	-0.8%
COc1ccc2noc3c2c1C(=O)c1ccccc1-3	i	3.16µM*	84.4%	482.1%	-9.7%	?
O=C(Nc1cccc(Cn2cccn2)c1)c1cc2c(s1)CCCC2	i	1.1%	37.1%	5.1%	-2.2%	20µM*
C=C1CC[C@@H]2[C@](C)(CC[C@@H](O)[C@]2(C)CO)[C@@H]1C/C=C1/C(=O)OC[C@H]1O	i	/	/	-3.8%	/	/
O=C(Nc1nc(-c2ccccn2)cs1)c1ccc(S(=O)(=O)N2CCCCC2)cc1	i	-1.3%	69.2%	3.5%	0.0%	25.1µM*
CCOC(=O)C1CCCN(c2ncnc3c2oc2ccccc23)C1 (centres undefined)	i	2.6%	7.3%	-4.9%	-1.1%	25.1µM*
O=C(c1cc2n(n1)C(C(F)(F)F)CC(c1ccco1)N2)N1CCc2ccccc2C1 (centres undefined)	i	-2.7%	22.1%	-2.4%	-1.7%	25.1µM*
COCc1cc(=O)[nH]c(Nc2nc(C)c3ccc(C)cc3n2)n1	i	1.6%	-2.8%	-0.8%	-1.4%	-2.6%
CCCCCCCCCCCCCCCCCC(=O)O[C@H](CC(=O)O)C[N+](C)(C)C	i	-4.0%	25.2%	-4.4%	-1.7%	?
Cn1c(=O)c2c(nc(Br)n2CCCc2ccccc2)n(C)c1=O	i	0.6%	7.3%	-1.1%	-0.9%	-22.3%
O=C(C1CCN(S(=O)(=O)c2ccc3ccccc3c2)CC1)N1CCN(c2ncccn2)CC1	i	-1.6%	51.8%	-3.8%	-2.8%	25.1µM*
c1nc(N2CCCC2)c2[nH]cnc2n1	i	-2.4%	-5.5%	-0.6%	-1.4%	31.6µM*
SMILES	YjeE inh	BRCT PPI green	USP2a inhib	DNA Pol III inh	BRCT inh red	ERK AVP inh
CC1(C)CC[C@]2(C(=O)O)CC[C@]3(C)C(=CC[C@@H]4[C@@]5(C)CC[C@H](O)C(C)(C)[C@@H]5CC[C@@]43C)[C@@H]2C1	i	/	/	-11.1%	/	/
COc1ccccc1CNc1ncnc2ccc(-c3cccnc3)cc12	i	11.0%	53.5%	12.3%	4.1%	20µM*
O=C(C1CCN(S(=O)(=O)c2cccc3cccnc23)CC1)N1CCN(c2ccccn2)CC1	i	-1.3%	9.7%	-3.1%	0.2%	5.8%
CC[C@H](C)C(=O)O[C@@H]1CCC=C2C=C[C@H](C)[C@@H](CC[C@H]3C[C@@H](O)CC(=O)O3)[C@H]21	i	/	/	-1.2%	/	/
c1ccc(N2CCN(c3ncnc4c3oc3ccccc34)CC2)cc1	i	0.0%	7.2%	-2.9%	-0.9%	31.6µM*
Nc1c(C(=O)Nc2ccccc2)sc2nc(-c3ccco3)ccc12	i	4.5%	41.8%	-6.9%	0.0%	31.6µM*
Cc1nc2ccccc2c2oc(C(=O)N3CCN(C(=O)c4ccco4)CC3)cc12	i	6.9%	/	-3.5%	-2.4%	-18.1%
Cc1ccc2c(C)nc(Nc3nc(CSc4nnnn4-c4ccccc4)cc(=O)[nH]3)nc2c1	i	-1.8%	75.9%	12.6µM*	-0.9%	-15.4%
COc1c(O)cc2oc3cc(O)c(CC=C(C)C)c(O)c3c(=O)c2c1CC=C(C)C	i	1.0%	10µM*!	-1.4%	-0.5%	-1.5%
COc1ccc(N2CCN(C(=O)c3ccc4nc(N5CCCCC5)sc4c3)CC2)cc1	i	-1.0%	/	-7.0%	-0.5%	?
CSc1nc(N)c2ncn([C@H]3O[C@H](COP(=O)(O)OP(=O)(O)OP(=O)(O)O)[C@@H](O)[C@@H]3O)c2n1	79.4µM*	-5.3%	/	-3.4%	-0.5%	-11.5%
CC(=O)N1c2ccccc2NC2=C(C(=O)CCC2)C1c1cccnc1 (centres undefined)	i	3.4%	1.58µM*	-1.9%	-5.3%	-24.6%
c1ccc(Nc2ncnc3c2oc2ccccc23)cc1	i	0.8%	2.3%	-4.4%	0.7%	-19.3%
CN(C)c1ccc(C(=C2C=CC(=[N+](C)C)C=C2)c2ccccc2)cc1	i	0.2%[15.4 µM]	/	-8.6%[11.4 µM]	0.6%[15.4 µM]	12.6µM*
CC(=O)c1ccc(NC(=O)C2CCN(S(=O)(=O)c3cccc4cccnc34)CC2)cc1	i	-0.6%	/	-0.4%	0.4%	-26.3%
CN(Cc1ccccc1)c1nc2c(c(=O)n(C)c(=O)n2C)n1CCCc1ccccc1	i	-5.3%	-6.6%	0.6%	0.4%	20µM*
O=C1c2ccccc2-c2onc3ccc(NCCCn4ccnc4)c1c23	25.1µM*	0.794µM*	81.1%	353.7%	0.631µM*	15.8µM*
